Source: the supplement of paper PMC11417369
In all, about 25,000 sequences were measured (“ln(normalized median fluorescence intensity)”: median about 9.7, highest 2% from about 11 on). The sample holds the highest values, similar sequences and a random draw of the others, so the mix is not that of the screen.

Tested on: PfAP2-HC AP2 domain (GST-tagged)
Assay: gcPBM binding intensity (ln(normalized median fluorescence intensity)); higher = stronger DNA binding
Method in brief: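 GST-tagged P. falciparum DNA-binding domains produced in E. coli were incubated for 1 h on an Agilent 4 × 180k array of primer-extended double-stranded 36-bp intergenic genomic probes with negative controls. Binding intensity is the highest Masliner-normalised natural-log median intensity across replicate spots of either probe orientation, with bound protein detected by Alexa488 anti-GST antibody at 488 nm.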

Sequence | gcPBM binding intensity (ln)
ATATTACACATATATGCACACATTGTAGTTATTTAT [CACACA_site8843] | 9.99
ACCCATTTAACAAAATGTACATTATTATAATTACTT [XGTACX_site7105] | 9.72
ATAAAAAAAGGACACACACACATATATATATATATA [CACACA_site5662] | 10.8
TTTTTTTTTTTTACATGTACTTATTTTAAATATAAA [XGTACX_site805] | 9.71
AATACATACAGACACACACACACATATAAATAAATA [CACACA_site7642] | 11.6
TGGTAATACACATACACACACACATACACATATATA [CACACA_site7312] | 11.4
GCCGCACCCAGATACGCACACAAGAAAAAAATATTC [CACACA_site3456] | 9.8
TCAAAAATAAAGATCACACATATATATATATATATA [CACACA_site4381] | 9.73
GGACTTTATAAAAATGGTACACGCAATTCTATAATC [XGTACX_site6515] | 9.61
AAAAAAAAAAAACACACACACACATACAAAATATAT [CACACA_site1448] | 11.3
TTTATTAAACTTGACACACACACACCCACATATATA [CACACA_site760] | 10.2
GGATGTATTTATATGTGTATGTGTTTGGAAATATGT [XGTACX_negctrl_site99] | 9.85
CATATAAAAATATGCACACACAGGAATACAAACATA [CACACA_site684] | 10.3
CATACATAGATATATACACACATACCTATAAATACA [CACACA_site6513] | 10.2
AAAAAAGGAAAAGATACACACCGTAAATTAAAATTT [CACACA_site5908] | 10.2
TACAGATACGGACACACACACACACCCAGACAAAAA [CACACA_site4432] | 11
CAGATAGACTTATATGCATGCATTCACCTGCCAACA [TGCATGCA_site158] | 9.66
AAACCGTGGGAGCACACACACACACCGACACATATA [CACACA_site4338] | 10.4
ATTTTTATTAGTTATTGTACTTATTATTTATTAATT [XGTACX_site2568] | 9.78
CATTATTTATTTTAATGTACTTATTTTTAAATTGGT [XGTACX_site8038] | 9.54
AAATAATTTACTTAATGTACATATATATATATATAT [XGTACX_site8594] | 9.78
CATATATACCTATATACACACATATAGATTTATATA [CACACA_site6451] | 9.78
AAGAAAATTAACCCATGTACTTATGTAGATAGCAAG [XGTACX_site1049] | 9.87

Sequence | gcPBM binding intensity (ln)
TGAAATACGAATTATTGTACTTATGTGTAAGATGGC [XGTACX_site4472] | 9.71
AACACAGATAAATTAACACACACACCCATATATATA [CACACA_site9310] | 11.2
ATATAATATATATATAAACACACAAAAAAAATTATA [CACACA_site8434] | 9.97
TAAATATATATATATAGTACAATATAATTATGATAT [XGTACX_site258] | 9.75
CACAAACAAAAACACACACACACACCCACAAAAATG [CACACA_site2429] | 11
ATATTATATATATACACACACACATGCATGCACATA [CACACA_site7917] | 10.3
ACATAAATTTAATACACACACAAAGAAAAAAAAAAA [CACACA_site4088] | 10.9
TTTAATTCTTATATTTGTACAGATTCATAATTAAAT [XGTACX_site7465] | 9.41
ATCTTATATTATCACACACACACGCACAAAACAGAA [CACACA_site1463] | 10.3
CACAGACACGGACACACACACACACCGATATATATA [CACACA_site4353] | 11.2
ATATTAAAAAAATATAAACACACAAAAAAAAAATAT [CACACA_site8283] | 9.91
TAACTTTTTTTTTTTTTTTTTTAACTTTTATGTAAT [GTGCAC_negctrl_site156] | 9.45
TTTATTAATGGACACACACACACACCCAAAATAAAA [CACACA_site4294] | 10.5
TACTTACATATAATAACACACAAGAAAAAAATAAAA [CACACA_site1033] | 9.83
GTTTGATTAAACTTGACACACATATATATAAATATA [CACACA_site1784] | 9.65
ATATCTAAATATATTACACACAGATATCTTCCTATA [CACACA_site3701] | 9.87
TATACATACACATACACACATACACCCATACACATA [CACACA_site1746] | 10.6
TACACCCATAGACACACACACACGCATAAAAAAAAA [CACACA_site8428] | 11.1
CACAAGAAAATTCACACACACACATATATATATATA [CACACA_site3880] | 10.9
TACATGAATATATAAAGAAAAAAAAAAAAACACACA [XGTACX_negctrl_site350] | 9.79
ATAAAATGGGCAAACACACACAAAAAAAAGATATAT [CACACA_site1648] | 10.3
TGATTATAGACACGCGCACACACAACAAAAAAAAAA [CACACA_site9179] | 10.1
AAAAAAACATGAAACACACACAAATATTTATTTATA [CACACA_site6967] | 10.2

Sequence | gcPBM binding intensity (ln)
TAATAGAATATGATGGTGCAGCAGTCTTATTTTTCA | 9.61
TATATTTGTACATGATATTTTTTTTTTCTTTTAAAA [CACACA_negctrl_site754] | 9.43
CACATATATACACATACACACACACCCATACACCCA [CACACA_site8505] | 11
CAATATTTTCATAGATGTACTTTGGACTTATTATAT [XGTACX_site4849] | 9.6
TATAAATTAAAATCAGTGCATATTTTGAAAAACCTC | 9.66
ACGTTTTATTTTTATTGTACTCACATTGAAATGAAT [XGTACX_site6094] | 10
CATATAAATAAACACACACACACATATATATATATA [CACACA_site5309] | 10.5
TATATGTTTGAATATACACACAACATATTTATATAT [CACACA_site7832] | 9.74
CACCCACCCAGACACACACACACACCCCCACCCATA [CACACA_site367] | 11.6
TAATAAATAAATGACACACACACACGCAAAAAAAAA [CACACA_site7275] | 10.6
AAAATACACGCATACACACACACACCGACACATATA [CACACA_site4523] | 10.7
AAAATACAGAAACACACACACACACCCATATATATA [CACACA_site3559] | 10.7
ATAATCCTTAGACACACACACACACGAATAAATAAA [CACACA_site6364] | 11.3
GAGATAAAATAAAACACACACATATATTTATATAAC [CACACA_site7098] | 10.9
TACATACACAGACACACACACATATATATATATATA [CACACA_site3557] | 10.9
CACGCACGCAGACACACACACACACGCACATATATA [CACACA_site6303] | 10.6
TTATAATTATATACATGTACATATAATACATATATA [XGTACX_site8904] | 9.46
ATAATATGAAAACACACACACACACTAATAAAAAAA [CACACA_site8617] | 11.5
ATAATAAGCAGACACACACACACAAAAAAAAAAAAA [CACACA_site6477] | 11
GAAATAAGTTAAAATAGTACGTAGTGTTCCTTAAGT [XGTACX_site6557] | 9.81
AATACATGCTTATTTTAACACACAAATGGTAGTAAT [CACACA_site8154] | 9.83
TAAAATTATGTAATAACACACATATACAATACATAT [CACACA_site1236] | 9.94
CGCATACACGGACACACACACACATATATATATATA [CACACA_site4520] | 10.9

Sequence | gcPBM binding intensity (ln)
AAATGTAAATTTATCCGTACATATATATATTTATAT [XGTACX_site7024] | 9.73
AAACTTGACGAACACACACACACATATATAAAAAAA [CACACA_site6494] | 11.5
GTTATATAAACATATGCATGTGAAGTGTTTATTAAT [TGCATGCA_site183] | 9.8
TATAAATATACAAACACACATACAAACATATATATA [CACACA_site1120] | 10.2
AAACTTGACAGACACACACACACATATATAAAAAAA [CACACA_site757] | 10.4
CAAACATATTAATGTACACACACCCACCCACAAACA [CACACA_site2752] | 10.4
CAAAATATATATACCACACACACATACCTCTATTTG [CACACA_site1853] | 10.4
CATTTAACATAAATTAAACACACAATATAATACATT [CACACA_site8333] | 9.73
AAAAAAAAAAATATAACACACAACAAAAAAATATAT [CACACA_site1753] | 10.4
ATATTTATGTAATGTTTGATTTTTTTTTTATGTGTG [CACACA_negctrl_site1422] | 9.88
TACACATACAGACATACACACATACACATATACACA [CACACA_site6918] | 10.5
AAAAAAAAATTAAAAACACACATATATATATATATA [CACACA_site1580] | 9.73
AAATCATGTTGAAGGGGTACAAAATATGTAATGTTG [XGTACX_site6222] | 9.82
ATCATTTGCATACGCACACACACATAAAAAGAAAAA [CACACA_site355] | 10.9
TAATAAAATAATATCACACATATTTATATATATTAT [CACACA_site5814] | 9.61
TATTTATATTTATATACACACATACATATTTATATT [CACACA_site6535] | 9.93
CACACTTTATAATGTTGTACGATACATTATACCAAA [XGTACX_site941] | 9.67
TTTCTTTTTCGATATACACACTGTATGTGTCTAAAA [CACACA_site6054] | 9.95
CCCACAGACGGACACACACACACACCGACACATATA [CACACA_site4356] | 11
AATATAATGCAATATACACACATATATTTCTCTTTT [CACACA_site7276] | 9.94
